# Compound activity: PubChem, National Center for Advancing Translational Sciences (NCATS)
# PINK1 modulator – modulators of PINK1 expression; AID 624263; Potency, µM (series often up to 76.6 µM), inactives show top-dose activation (PINK1 increase), usual class: activators; 0.2% of 410,000 active; PINK1 immunofluorescence, high-content cytometry, 24 h; active = well fitted activation curve with a large enough effect; inconclusive = small, poorly fitted or top-dose-only effect; cell line not stated here; note: potency is the fitted concentration of half-maximal effect; % of control where 0% means no effect; nearly all actives have a fitted effect of over 65% in size
#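 Measures PINK1 amount and localization on or inside mitochondria by immunofluorescence. Stable cells get compounds at 5 concentrations for 24 hours before fixation and staining; CCCP controls included.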
# LDHA block – LDHA (human) enzyme inhibition | 0.15% of 480,000 active | activity change, % (values are at about 110 or 230 µM) | P00338 | AID 1347041 | purified LDHA, NADH/diaphorase-resazurin fluorescence; stronger effect = lower value; in the data active = activity change below about -30%; inconclusive = mostly about -25% to -30%;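 note: plate controls were DMSO wells for no effect and wells without enzyme for full effect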
#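 Resorufin fluorescence (ex540/em590), read at 0 and 20 min after diaphorase/resazurin addition, reports the NADH left after a 5 min room-temperature reaction of 2 nM human LDH5 with 0.06 mM NADH and 0.2 mM pyruvate.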
# Vif-APOBEC3F blk – inhibitors of Vif-A3F interaction; AID 602313; HeLa A3F-eYFP + Vif (tagged APOBEC3F with the HIV-1 protein that degrades it), YFP fluorescence increase; Potency, µM (highest dose often 46.1 µM), for inactives: top-dose activity, negative = active; 0.2% of 390,000 active; note: potency is the fitted concentration of half-maximal effect; % of control where 0% means no effect; nearly all actives have a fitted effect of over 65% in size
#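 Fluorescence increase (Ex 488/Em 500-530) after overnight compound treatment at 37 deg C flags inhibition of Vif-driven A3F-eYFP loss in stable HeLa A3F-eYFP/Vif cells seeded overnight beforehand.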
# Akt phos inh – Akt phosphorylation inhibition; Neuro2A IGF-stimulated pAkt S473 HTRF, 20 min; stronger effect = lower value; activity change, % for hits at 50 µM; 0.32% of 360,000 active; in the data active = activity change below about -80%; inconclusive = mostly about -51% to -80%; note: % is set by controls: 0 for no effect and ±100 for the full control effect
#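 Neuro2A cells (4,500/well, DMEM with 0.5% FBS) were treated with compound at a single 50 µM final concentration, stimulated with 6 nM IGF for 20 min at 37 °C, and lysed. Phospho-Akt Ser473 was read by HTRF as 665/615 ratio ×10^4.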
# Glioma ERSR ind – induces the endoplasmic reticulum stress response in human glioma cells. U87-MG GRP78 promoter luciferase reporter, 16 h. 0.02% of 420,000 active. Potency, µM, for the others: at the top dose activation, most hits filed as activators; note: potency is the fitted concentration of half-maximal effect; series mostly up to about 76 µM; % of control where 0% means no effect; nearly all actives have a fitted effect of over 35% in size
#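 Stably transfected U87-MG human glioma cells carrying a GRP78-based luminescent sensor were seeded at 1000 cells/well, pin-dosed with compounds and incubated 16 h. Luciferase reagent was then added, and end-point luminescence was read after 10 min at room temperature.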
# Vif-APOBEC3G blk – inhibitors of Vif-APOBEC3G interaction. Q9HC16. HeLa A3G-eYFP + Vif (tagged APOBEC3G with the HIV-1 protein that degrades it), YFP fluorescence, overnight. Potency, µM (doses to about 46.1 µM), without a hit: at the top dose activity, negative = active, actives largely listed as inhibitors. 0.076% of 410,000 active; note: potency is the fitted concentration of half-maximal effect; % is set by controls: 0 for no effect and ±100 for the full control effect; nearly all actives have a fitted effect of over 60% in size
# Target sequence (Q9HC16 whole entry, looked up): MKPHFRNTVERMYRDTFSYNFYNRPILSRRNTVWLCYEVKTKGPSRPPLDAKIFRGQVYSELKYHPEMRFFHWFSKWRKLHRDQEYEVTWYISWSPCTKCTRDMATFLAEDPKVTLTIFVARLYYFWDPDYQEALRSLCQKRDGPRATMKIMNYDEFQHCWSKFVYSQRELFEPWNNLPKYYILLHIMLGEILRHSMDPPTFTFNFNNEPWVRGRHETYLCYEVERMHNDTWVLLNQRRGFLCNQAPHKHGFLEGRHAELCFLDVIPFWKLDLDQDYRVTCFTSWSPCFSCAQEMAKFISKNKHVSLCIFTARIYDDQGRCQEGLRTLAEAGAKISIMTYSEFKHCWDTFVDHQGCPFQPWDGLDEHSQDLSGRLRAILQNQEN
#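 Read-out is eYFP fluorescence (Ex 488/Em 500-530) from Vif-expressing HeLa A3G-eYFP cells; more signal means A3G escaped Vif-mediated degradation. Cells plated overnight, compound pinned in, incubated overnight at 37 deg C.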
# * = called active by the depositor; i = inactive; ? = inconclusive; · = no result given; ! = repeats disagree; [ ] = dose if it differs, or a comment. Hits are enriched below; roughly 0.74% of the tested compounds scored in any of these assays. Unless noted, calls come from the whole dose curve; as a rule, active = well fitted curve in the direction sought with a large enough effect; inconclusive = small, poorly fitted or top-dose-only effect, or another doubt; inactive = no such curve, though single readings can be large; an effect the other way counts as inactive or inconclusive.
SMILES,PINK1 modulator,LDHA block,Vif-APOBEC3F blk,Akt phos inh,Glioma ERSR ind,Vif-APOBEC3G blk
COc1cccc(Nc2ncc3nc(-c4ccc(F)cc4)c(=O)n(C[C@H]4CCCO4)c3n2)c1,0%,·,·,·,-3%,·
COCCn1nnnc1C(c1cc2cccc(C)c2[nH]c1=O)N1CCN(c2ccccc2F)CC1 (stereo not drawn),-1%,10,1%,-90%*,-5%,1%
Cc1ccc(S(=O)(=O)N2CCOCC2)cc1NC(=O)CNCc1ccc(Cl)cc1Cl,4%,-4,6%,i,-4%,3%
CC[n+]1ccccc1/C=C1\Sc2ccc(C)cc2N1C,16µM*,-17,22µM*,i,0%,?
COc1ccc(CCN(C)Cc2ccc(OCc3ccccc3)c(OC)c2)cc1OC,-4%[38.3 µM],-32*,-3%,i,-1%,1%
N#Cc1ccccc1COC(=O)c1ccc(CO)cc1,·,-1,·,·,·,·
CC1C(c2ccc(F)cc2)=[N+]([O-])C(C)(c2cccc([N+](=O)[O-])c2)N1O (stereo not drawn),·,3,·,·,·,·
CCCC[n+]1c(/C=C/c2c(OC)cc(OC)cc2OC)ccc2ccccc21,5.6µM*,-14,·,·,-8%,?
CCCC1C2C(=O)N(c3ccccc3OC)C(=O)C2ON1c1ccccc1 (stereo not drawn),-1%,-2,-4%,-110%*,-4%,0%
COc1cc(C=C2C(=O)c3ccccc3C2=O)cc(OC)c1OC,5%,-2,25µM*,i,-4%,-10%
CSc1ccc(C(C)NC(=O)C=C(C)C)cc1 (stereo not drawn),·,7,·,·,·,·
Cc1cc(N/N=C/c2c(O)ccc3ccccc23)nc(-c2ccccc2O)n1,45µM*,5,13%,i,-1%,?
Cc1ccc(CSc2nc3c(cc2C#N)CCC3)cc1,1%,-1,·,-85%*,-2%,0%
Cc1ccc(-n2nnnc2SCC(=O)N(C)c2ccccc2C(=O)NCc2ccco2)cc1C,·,-9,·,·,·,·
CCOc1ccccc1N1CC(C(=O)Nc2nccs2)CC1=O (stereo not drawn),0%,-5,9%,-124%*,0%,-1%
Cc1cc(C)c2c(=O)cc(C(=O)N(Cc3ccc(F)cc3)C3CCS(=O)(=O)C3)oc2c1 (stereo not drawn),·,16,·,·,·,·
Cc1ccc2c(CN3CCC(O)CC3)cc(=O)oc2c1C,·,2,·,·,·,·
Cc1cc(C(F)(F)F)c(C#N)c(SCC(=O)Nc2nc3ccccc3s2)n1,?,-6,22µM*,i,-4%,?
O=S(=O)(Nc1nc2ccccc2nc1OCC(F)(F)F)c1cccs1,1%,-1,25µM*,i,-5%,-5%
CC1=Nc2ccc(C)cc2/C1=C/c1c(N)n2oc(C)cc2nc1=O,?,-5,11µM*,i,-1%,?
CC(C)c1nc2sc3c(SCC(=O)NCc4ccco4)ncnc3c2c2c1CCC2,3%,0,·,-95%*,-4%,-1%
Cc1ccc2c(c1)/C(=N/O)CCS2,1%,-4,-5%,-113%*,0%,1%
O=[N+]([O-])c1ccc(C(O)CN2CCN(c3ccccc3)CC2)cc1 (stereo not drawn),5%,-4,-34%,i,-2%,1%
Cc1ccc(NC(=O)CSCc2cc(C)no2)cc1,·,-15,·,·,·,·
Cc1cc(NC(=O)COc2ccc3ccc(=O)oc3c2)no1,·,-12,·,·,·,·
SMILES,PINK1 modulator,LDHA block,Vif-APOBEC3F blk,Akt phos inh,Glioma ERSR ind,Vif-APOBEC3G blk
O=C(Nc1ccc(N2CCOCC2)cc1)c1ccncc1,3%,-5,-2%,i,0%,-2%
Cc1c(C(=O)Nc2ccccc2)sc(N)c1C#N,·,-1,·,·,·,·
O=S(=O)(Nc1nc2ccccc2nc1Nc1cccc(S(=O)(=O)N2CCCCC2)c1)c1ccccc1,25µM*,-2,10µM*,i,-7%,?
COC(=O)c1oc2ccc(Br)cc2c1NC(=O)CN1CCN(C)CC1,-1%,-10,6%,-115%*,-6%,-6%
Cc1nc2c(-c3ccccc3)c(C)[nH]n2c(=O)c1Cc1ccccc1,0%,-5,-21%,i,-3%,-3%
Cc1c(C(=O)NC2CCS(=O)(=O)C2)nnn1-c1ccccc1 (stereo not drawn),·,4,·,·,·,·
CC(C)(C)c1cc(C(F)(F)F)c(C#N)c(=O)[nH]1,-1%,-4,2%,i,-8%,1%
COc1cccc(C(=O)/C(C#N)=C\c2ccccc2OC(F)F)c1,·,7,·,·,·,·
Cc1cc(=O)[nH]c(-n2nc(C)c(Oc3ccccc3O)c2C)n1,0%,0,-11%,-110%*,1%,0%
C[n+]1c2n(c3ccccc31)N=C(c1ccc(-c3ccccc3)cc1)CS2,13µM*,-2,-3%,i,-3%,-5%
CCOC(=O)CC(=O)c1cc(OC)c(OC)c(OC)c1,1%,-2,2%,-106%*,-1%,-1%
O=C1CC(c2ccccc2)Cc2[nH]c(=O)c(-c3nc(-c4ccc(Cl)cc4)cs3)cc21 (stereo not drawn),9%,-8,-12%,·,-4%,?
CCN1CCN(C(=S)c2ccc(Cl)cc2)CC1,0%,-6,-2%,-115%*,0%,-1%
N#Cc1nc(-c2ccc(Cl)cc2)oc1NCc1ccc(F)cc1,·,1,·,·,·,·
COc1ccc(-c2nnc(SCC(=O)OC3CCCCC3)o2)cc1OC,1%,2,1%,-117%*,?,-5%
CCCCCC(=O)N1C[C@@H](n2cc(-c3ccc(F)cc3)nn2)[C@H](O)C[C@@H]1c1ccc(C)cc1,?,-34*,-14%,i,-7%,2%
O=C(CSc1nc(Cl)nc2nc[nH]c12)Nc1cccc(Cl)c1,·,-35*,·,·,·,·
O=C(O)c1ccccc1-c1c2ccc(=O)cc-2oc2cc(O)ccc12,·,·,·,·,-2%,·
O=C(CSc1ncnc2c1oc1ccccc12)Nc1cccc(C(F)(F)F)c1,3%,-1,-3%,i,-6%,-6%
COc1ccc(CNC(=O)c2nc(CC(=O)Nc3cccc4ncccc34)no2)cc1,·,-4,·,·,·,·
CC(C)COc1ccc(C(=O)Nc2ccc(N3CCN(S(C)(=O)=O)CC3)cc2)cc1,·,-35*,·,·,·,·
O=C(O)c1cnc(-c2ccccc2)nc1Sc1cccc(Cl)c1,-4%,-22,3%,i,0%,0%
NS(=O)(=O)c1ccc(NC(=O)c2ccc3c(c2)CCCC3)cc1,40µM*,-11,?,·,3%,-6%
CCOCCCNC(=O)CSCc1nc(-c2ccc(C)cc2)oc1C,·,-34*,·,·,·,·
CC(C)OC(=O)/C(C#N)=C/c1c[nH]c2ccccc12,10%,-32*!,-7%,i,8%,3%
